SMILES strings stand for the structures. Hit rate of the full screen: of about 320,000 compounds, about 2,100 (0.66%) were called active. About 53% were inconclusive and are not listed. The call rests on the fitted dose curve; in most records, active means well fitted inhibition curve with a large enough effect in the signal ratio, with a control signal flat (not every such curve was filed as active); inconclusive means small, poorly fitted or top-dose-only effect, or effect the other way, or a change in a side signal; inactive means flat fitted curve, though single readings scatter; the % refers to the signal ratio. The sample as a whole holds a higher share of actives than the screen did.
Potency means the concentration at half of the fitted maximal effect.

The assay can be described thus: qHTS Assay for Lipid Storage Modulators in Drosophila S3 Cells.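 On cell number change: cells counted by Cell Tracker Red CMTPX staining in the red channel.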 On lipid storage change, negative = inhibition: on the % scale 0 is the no-effect control and ±100 the full control effect. Particulars: BODIPY lipid droplet fluorescence, 18-24 h, cells fed with added oleic acid; cell number change: measured here: cell count max response; series mostly up to 46.1 µM; lipid storage change, negative = inhibition: at the top concentration. In short, it runs like this: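 Drosophila S3 cells got compounds at several concentrations plus oleic acid (400 uM solution). Laser-scanning cytometry with 488 nm excitation read lipid droplets at 500-530 nm and cells at 575-640 nm. Percent activity was relative to 20 uM Triacsin C.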
A general note: In qHTS, concentration-response curves come from the screen itself.
Consider `CCOc1ccc2c(c1)C(C)=CC(C)(C)N2S(=O)(=O)c1ccc(NC(C)=O)cc1`, for which the Potency is 7.31 µM (active) and the cell number change worked out at -18.1%.
As for `O=C(Nc1cc2c(cc1Br)OCCO2)c1cccnc1`, the “lipid storage change, negative = inhibition” value is 29.5% (inactive) and the cell number change came to -16.4%.
In the same order, the values of `C=CCC1(N(C(C)=O)c2ccccc2C)CCCCC1` are -2.14% (inactive) and -21.1%.
Turning to `Cc1ccccc1S(=O)(=O)Cc1ccc(C(=O)NC2CCC(C)CC2)o1` (stereo not drawn), the Potency is 18.4 µM (active) and the cell number change is -18.5%.
In the same order, the values of `C=C1CCC[C@]2(C)C[C@H]3OC(=O)C(CN4CCOCC4)[C@H]3C[C@@H]12` (stereo partly drawn) are 8.2 µM (active) and -15.3%.
`CCO[C@@H]1OC(C(=O)N2CCCCCCC2)=C[C@H](C2CCCCC2)[C@H]1CCCO`: the “lipid storage change, negative = inhibition” value is -29.6% (inactive) and the cell number change turned out to be -14.4%.
Turning to `CCOc1ccc(CN2CCC(Cc3ccccc3)CC2)cc1`, the compound was classed as inactive and the cell number change was 27.4%.
For `CCCC(=O)Nc1ccc2oc(=O)ccc2c1`, the “lipid storage change, negative = inhibition” value is -2.96% (inactive) and the cell number change was -4.63%.
In the same order, the values of `CCCCCCn1c(=O)c(C(=O)N/N=C/c2cccc(F)c2)c(O)c2ccccc21` are -4% (inactive) and 5.21%.
In the same order, the values of `COc1ccc(N2C(=O)/C(=C/c3ccc([N+](=O)[O-])cc3)N=C2C)c(OC)c1` are 12.2% (inactive) and -0.57%.
For the compound `O=[N+]([O-])c1cc(C(F)(F)F)ccc1NCCCCNS(=O)(=O)c1ccc(Cl)cc1`, the Potency is 25.9 µM (active) and the cell number change was -16.8%.
As for `O=C(NCCCn1ccnc1)c1ccc2ccccc2c1`, the “lipid storage change, negative = inhibition” value was 20% (inactive).
For `COCC(C)n1c(C)cc(C(=O)COC(=O)CN=C2NS(=O)(=O)c3ccccc32)c1C` (stereo not drawn), the “lipid storage change, negative = inhibition” value is -7.81% (inactive) and the cell number change worked out at 10.7%.
In the same order, the values of `O=C(Cn1nnc2ccccc21)C1CC1` are 9.19% (inactive) and 7.3%.
In the same order, the values of `CC(C)NC(=O)C(Cc1ccccc1)N1C(=O)c2ccccc2C1=O` (stereo not drawn) are 0.505% (inactive) and -13.7%.
In the case of `CCn1c(CCNC(=O)c2ccc(Cl)cc2)n[nH]c1=S`, the Potency was 1.84 µM (active) and the cell number change was 24.6%.
Consider `CN=C1SC(CC(=O)Nc2ccc(F)cc2F)C(=O)N1/N=C/c1ccc(OC(F)F)c(OC)c1` (stereo not drawn), for which the “lipid storage change, negative = inhibition” value is -6.72% (inactive) and the cell number change was 8.82%.
Regarding `O=S(=O)(NC1CC1)c1ccc(S(=O)(=O)N2CCC3(CC2)OCCO3)cc1`, the “lipid storage change, negative = inhibition” value is 10.1% (inactive) and the cell number change was 0.569%.
In the case of `Cc1ccc(NC(=O)Cc2nn(C)c(=O)c3ccccc23)cc1F`, the compound was classed as inactive.
In the case of `Cc1nc2ccc(NS(=O)(=O)c3ccccc3F)cc2s1`, the “lipid storage change, negative = inhibition” value was 12.6% (inactive) and the cell number change stood at 3.06%.
In the same order, the values of `Cc1c(CCOC(=O)CC23CC4CC(CC(C)(C4)C2)C3)sc[n+]1CC(=O)c1ccccc1` are -14.6% (inactive) and -7.33%.
In the same order, the values of `O=C(CN1CCCC1)N1c2ccccc2C=Cc2ccccc21` are 8.55% (inactive) and -13.2%.
In the same order, the values of `COc1ccccc1N1CCN(C(=O)C(=O)c2cn(CC(=O)N3CCCC3)c3ccccc23)CC1` are -17.6% (inactive) and -2.59%.
Turning to `COc1ccc(NC(=S)N2CCC(C(=O)c3ccc(OC)cc3)CC2)cc1`, the “lipid storage change, negative = inhibition” value is 10.2% (inactive) and the cell number change was -17.6%.
On to `CCCCC(CC)CNC(=O)C(Cc1ccccc1)NS(=O)(=O)c1ccc2c(c1)CCC(=O)N2` (stereo not drawn), for which the “lipid storage change, negative = inhibition” value is 0.0744% (inactive) and the cell number change is 9.41%.
Take `O=C1CCCc2ccccc2N1Cc1ccc(Cl)cc1`: the “lipid storage change, negative = inhibition” value was -16.9% (inactive) and the cell number change is -1.32%.
With `Cn1c(SCc2cc(=O)[nH]c(C(C)(C)C)n2)nnc1C(F)(F)F`, the “lipid storage change, negative = inhibition” value was 10.1% (inactive) and the cell number change was -1.02%.
Turning to `Cc1ccc(C)c(N(CC(=O)NC2CCCCC2)C(=O)c2csnn2)c1`, the compound was called inactive and the cell number change worked out at 7.08%.
Turning to `COc1ccc(CCNC(=O)C(NC(=O)OCc2ccccc2)C(C)C)cc1OC` (stereo not drawn), the “lipid storage change, negative = inhibition” value was 3.69% (inactive) and the cell number change was 2.79%.
For the compound `Cc1ccc(N2CC(NC(=O)C(=O)c3c[nH]c4ccccc34)CC2=O)cc1C` (stereo not drawn), the “lipid storage change, negative = inhibition” value was 1.15% (inactive) and the cell number change came out at 20.5%.
In the same order, the values of `O=C(Nn1cnc2ccccc2c1=O)c1ccccc1F` are -8.71% (inactive) and -5%.
`CCOC(=O)C1=C(C)N=c2s/c(=C/c3ccc(OCC(=O)O)cc3)c(=O)n2C1c1ccc(OC)cc1OC` (stereo not drawn): the Potency is 11.6 µM (active) and the cell number change is -12.6%.
As for `O=S(=O)(Nc1ccc(OC(F)F)cc1)c1ccc(-c2ccon2)s1`, the “lipid storage change, negative = inhibition” value was 11.5% (inactive) and the cell number change stood at -0.692%.
For `OC[C@H]1O[C@@H](O[C@@H]2[C@@H](CO)O[C@@](O)(CO)[C@H]2O)[C@H](O)[C@@H](O)[C@H]1O`, the result was inactive.
In the case of `COc1ccc2c(c1)C(=O)N(c1ccccc1)C(=O)C2`, the Potency was 23.1 µM (active) and the cell number change came to -11.7%.
Consider `O=[N+]([O-])c1cc([N+](=O)[O-])c2n[nH]c(-c3ccccc3)c2c1`, for which the “lipid storage change, negative = inhibition” value is 12.5% (inactive) and the cell number change is 17.9%.
Regarding `CCOc1ccc(C(C)=O)cc1CN1C(=O)NC2(CCCCCC2)C1=O`, the Potency is 0.13 µM (active) and the cell number change was 3.15%.
In the case of `CSCc1ccc(C(=O)NC2CC(C)(C)Cc3c2cnn3-c2ccc(F)cc2)o1` (stereo not drawn), the Potency is 25.9 µM (active) and the cell number change was determined as -25.2%.
For the compound `O=C(Nc1cccc(C(F)(F)F)c1)c1ccc(-n2cncn2)nc1`, the “lipid storage change, negative = inhibition” value was -0.0627% (inactive) and the cell number change was 5.24%.
In the same order, the values of `CCOC(=O)Cc1csc(NS(=O)(=O)c2ccc(C(F)(F)F)cc2)n1` are 8.18% (inactive) and 3.37%.
In the same order, the values of `Cc1cc(-n2c(C)cc(C(=O)COc3ccc([N+](=O)[O-])cc3)c2C)no1` are -9.66% [at 9.22 µM] (inactive) and -1.97%.
Consider `COC(=O)c1c(NC(=O)CC2SC(N)=NC2=O)sc2c1CCCC2` (stereo not drawn), for which the result was inactive.
Take `CC(=O)Nc1ccccc1NC(=O)C/C(C)=N/NC(=O)C1CCCCC1`: the call was inactive and the cell number change is -3.17%.
Consider `COc1cccc2sc(NNC(=O)COc3ccccc3)nc12`, for which the cell number change was 5.71% and the lipid storage change, negative = inhibition was -1.29% [at 9.22 µM] (inactive).
In the same order, the values of `CCOc1cc(-c2sc(Nc3ccccc3)n[n+]2-c2ccc(F)cc2)ccc1OC` are 8.68% and -7.71% (inactive).
In the same order, the values of `COc1ccc(C(=O)NCc2oc(-c3ccccc3)cc2C(=O)O)cc1` are -4.88% and 20.5% (inactive).

Source of the values: PubChem BioAssay AID2685 (National Center for Advancing Translational Sciences (NCATS), 2010).
